“And” between values parts separate entries of the source, which are not always exact repeats. Equal values may be shown once. Records with an inconclusive call do not appear. The source made the active and inactive calls. Unless noted, the call rests on the fitted dose curve; in most records, active means well fitted curve in the direction sought with a large enough effect; inconclusive means small, poorly fitted or top-dose-only effect, or another doubt; inactive means no such curve, though single readings can be large; an effect the other way counts as inactive or inconclusive.
Experiments:
[1] = biological target: Cellular tumor antigen p53 (Homo sapiens) (UniProt P04637); assay: Primary qHTS for small molecule compounds that upregulate eGFP-tagged delta133p53alpha (in N-terminal) cells. (AID 2060322); settings: NCI-H358 eGFP-delta133p53alpha fluorescence, 24 h; activation: active compounds read high;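 further: series mostly up to about 56 µM; 0% = DMSO vehicle and 100% = reference activator; nearly all actives have a fitted effect of over 75% in size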
Sequence of Cellular tumor antigen p53 (Homo sapiens) (P04637 whole entry, looked up): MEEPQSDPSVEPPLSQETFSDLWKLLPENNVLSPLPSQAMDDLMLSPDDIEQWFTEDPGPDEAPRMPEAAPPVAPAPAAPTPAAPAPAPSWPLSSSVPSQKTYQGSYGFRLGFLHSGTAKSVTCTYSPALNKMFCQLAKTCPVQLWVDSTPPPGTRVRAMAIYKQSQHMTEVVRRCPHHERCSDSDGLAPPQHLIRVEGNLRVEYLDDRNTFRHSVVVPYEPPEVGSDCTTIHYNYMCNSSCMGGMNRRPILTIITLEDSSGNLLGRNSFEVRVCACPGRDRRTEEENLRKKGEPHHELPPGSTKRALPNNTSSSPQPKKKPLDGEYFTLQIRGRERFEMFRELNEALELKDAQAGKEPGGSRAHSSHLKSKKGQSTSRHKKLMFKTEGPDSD
Method in brief: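 NCI-H358 cells pre-induced 24 h with 10 ng/ml doxycycline to express N-terminal eGFP-delta133p53alpha, then dosed 24 h at 37C without doxycycline; fixed, Hoechst-stained, GFP intensity by laser scanning cytometry, normalized to DMSO (0%) and 57.5 uM 5-azacytidine (100%).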

[2] = biological target: Cellular tumor antigen p53 (Homo sapiens) (UniProt P04637); assay: Primary qHTS for small molecule compounds that upregulate eGFP-tagged delta133p53alpha (in C-terminal) cells. (AID 2060324);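 further: 0% = DMSO wells and 100% = 57.5 µM 5-azacytidine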
Method in brief: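 In this qHTS, GFP-tagged delta133p53alpha levels are measured in fixed NCI-H358 cells after 24 h compound exposure at 37 °C. The cells are pre-induced with 100 ng/ml doxycycline, and signal is normalized to DMSO-treated wells as 0%.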

[3] = biological target: Aldehyde dehydrogenase, mitochondrial (Homo sapiens) (UniProt P05091); assay: qHTS for Inhibitors of the Aldehyde Dehydrogenase Family (ALDH2) Validation screens (AID 2061302; active means well fitted inhibition curve with a large enough effect; title and protocol of this record describe different tests;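 further: plate controls were DMSO vehicle for no effect and maximal DPI positive control response for full effect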)
[4] = biological target: Retinaldehyde dehydrogenase 3 (Homo sapiens) (UniProt P47895); assay: qHTS for Inhibitors of the Aldehyde Dehydrogenase Family (ALDH1A3) Validation screen (AID 2061312); further: on the % scale 0 is the no-effect control and ±100 the full control effect; nearly all actives have a fitted effect of over 45% in size
[5] = biological target: Aldehyde dehydrogenase, mitochondrial (Homo sapiens) (UniProt P05091); assay: qHTS for Inhibitors of the Aldehyde Dehydrogenase Family (ALDH2) Primary screen (AID 2061308);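 further: plate controls were vehicle for no effect and reference inhibitor for full effect; nearly all actives have a fitted effect of over 55% in size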
[6] = biological target: Retinaldehyde dehydrogenase 3 (Homo sapiens) (UniProt P47895); assay: qHTS for Inhibitors of the Aldehyde Dehydrogenase Family (ALDH1A3) Primary screen (AID 2061315);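 further: plate controls were DMSO vehicle for no effect and reference inhibitor for full effect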
[7] = BET inhibitor-based combinations targeting novel dependencies in MECOM-rearranged (r) AML: SET-2 cell line (AID 2202231); settings: SET-2 AML cells viability, CellTiter-Glo luminescence, 48 h; viability: active compounds read low, concentration not given here; further: nearly all actives have a fitted effect of over 35% in size; further: potency means the concentration at half of the fitted maximal effect;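 on viability: plate controls were DMSO treated cells for no effect and wells without cells for full effect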
Method in brief: (§1)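 Cells were plated at 500 per well and exposed to an 11-point dose series of each drug for 48 hr. Viability was measured by CellTiter-Glo luminescence, normalized to DMSO and empty-well controls, and summarized as AUC and per-cell-line Z-AUC.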

[8] = BET inhibitor-based combinations targeting novel dependencies in MECOM-rearranged (r) AML: OCI-AML3 cell line (AID 2202232); settings: Potency: OCI-AML3 viability; further: nearly all actives have a fitted effect of over 35% in size; further: potency means the concentration at half of the fitted maximal effect
Method in brief: as §1

[9] = BET inhibitor-based combinations targeting novel dependencies in MECOM-rearranged (r) AML: MV-4-11 cell line (AID 2202233); further: nearly all actives have a fitted effect of over 45% in size; further: potency means the concentration at half of the fitted maximal effect
Method in brief: (§2)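 Activity is given as area under the curve and as Z-AUC, mean-centred within each cell line. It comes from 11-point dose curves normalized to DMSO and empty wells. CellTiter-Glo luminescence was read after 48 hr drug exposure of 500 cells/well.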

[10] = BET inhibitor-based combinations targeting novel dependencies in MECOM-rearranged (r) AML: HNT-34 cell line (AID 2202234); further: nearly all actives have a fitted effect of over 35% in size; further: potency means the concentration at half of the fitted maximal effect
Method in brief: as §2

[11] = BET inhibitor-based combinations targeting novel dependencies in MECOM-rearranged (r) AML: UCSD-AML1 cell line (AID 2202235); further: nearly all actives have a fitted effect of over 40% in size; further: potency means the concentration at half of the fitted maximal effect
Method in brief: as §2

[12] = BET inhibitor-based combinations targeting novel dependencies in MECOM-rearranged (r) AML: AML-191 cell line (AID 2202236; further: nearly all actives have a fitted effect of over 35% in size; further: potency means the concentration at half of the fitted maximal effect)
Method in brief: as §1

[13] = BET inhibitor-based combinations targeting novel dependencies in MECOM-rearranged (r) AML: AML-194 cell line (AID 2202237; further: nearly all actives have a fitted effect of over 40% in size; further: potency means the concentration at half of the fitted maximal effect)
Method in brief: as §1

C[C@]12CCC(=O)C=C1CC[C@@H]1[C@@H]2C(=O)C[C@@]2(C)[C@H]1CC[C@]2(O)C(=O)CO
inactive: activation [1] 0.837% and -9.81% | Potency [2] | Potency [3] | Potency [4]

O=C(Nc1ccncc1)c1cc([N+](=O)[O-])ccc1Cl
inactive: activation [1] 6.63% | Potency [2] | Potency [3] | Potency [4]

CNCCCN1c2ccccc2CCc2ccccc21
inactive: activation [1] 14.2% and -26.6% | Potency [2] | Potency [3] | Potency [4]

CCCNC(=O)NS(=O)(=O)c1ccc(Cl)cc1
inactive: activation [1] -9.6% and 2.39% and -46.5% | Potency [2] | Potency [3] | Potency [5] | Potency [4] | Potency [6]

O=[N+]([O-])c1ccc(-c2nc(-c3ccc(F)cc3)c(-c3ccncc3)[nH]2)cc1
inactive: activation [1] 47.4% | Potency [2] | Potency [3] | Potency [5] | Potency [4] | Potency [6] | viability [7] 106% | Potency [8] | Potency [10] | Potency [11] | Potency [12] | Potency [13]
active: Potency [9] 16600 nM

O=C(Nc1ccc2c(c1)CCN(Cc1ncn[nH]1)C2)c1ccccc1-c1ccc(C(F)(F)F)cc1
active: Potency [9] 14800 nM
inactive: activation [1] -9.63% and 4.33% | Potency [2] | Potency [3] | Potency [5] | Potency [4] | Potency [6] | viability [7] 96.3% | Potency [11] | Potency [12]

CCc1cncnc1N1CCN(Cc2nc3ccc(C(F)(F)F)cc3[nH]2)CC1
active: Potency [7] 14800 nM | Potency [9] 18600 nM
inactive: activation [1] -18% and -36.7% and 26.8% | Potency [2] | Potency [3] | Potency [5] | Potency [4] | Potency [6] | Potency [11]

COC(=O)C(N)Cc1ccc(Cl)cc1 (stereo not drawn)
inactive: activation [1] -12% | Potency [2] | Potency [3] | Potency [4]

CC(C)(Sc1ccc(CCN(CCCCC2CCCCC2)C(=O)NC2CCCCC2)cc1)C(=O)O
inactive: activation [1] 26.5% and 1.67% and -32.7% | Potency [2] | Potency [3] | Potency [5] | Potency [4] | Potency [6] | viability [7] 118% | Potency [9] | Potency [10] | Potency [11] | Potency [12] | Potency [13]

CNS(=O)(=O)CCc1ccc2[nH]cc(C3CCN(C)CC3)c2c1
inactive: activation [1] 13.4% [middle of 4 runs] | Potency [2] | Potency [3] | Potency [5] | Potency [4] | Potency [6]

O=C(c1ccc(Cl)cc1)N1CCN(c2ccc([N+](=O)[O-])c3ncccc23)CC1
inactive: activation [1] -9.46% | Potency [2] | Potency [3] | Potency [4]

CC(C)(C(=O)O)c1ccc(C(O)CCCN2CCC(C(O)(c3ccccc3)c3ccccc3)CC2)cc1 (stereo not drawn)
inactive: activation [1] 1.67% and -7.64% and -17.3% | Potency [2] | Potency [3] | Potency [5] | Potency [4] | Potency [6]

O=C(O)CCc1ccc(NCc2cccc(Oc3ccccc3)c2)cc1
inactive: activation [1] -48.8% and -14.3% and -8.5% | Potency [2] | Potency [3] | Potency [5] | Potency [4] | Potency [6] | viability [7] 117% | Potency [9] | Potency [10] | Potency [12] | Potency [13]

Nc1nc2c(nc(Br)n2C2OC3COP(=O)(O)O[C@@H]3C2O)c(=O)[nH]1 (stereo partly drawn)
inactive: activation [1] 29.4% | Potency [2] | Potency [3] | Potency [4]

CSc1nc(N)c2ncn([C@@H]3O[C@H](COP(=O)(O)OP(=O)(O)OP(=O)(O)O)[C@@H](O)[C@H]3O)c2n1
inactive: activation [1] 7.61% | Potency [2] | Potency [3] | Potency [4]

CCN(CC)CCCCNc1ncc2cc(-c3c(Cl)cccc3Cl)c(NC(=O)NC(C)(C)C)nc2n1
inactive: activation [1] -67.6% and 10% | Potency [2] | Potency [3] | Potency [5] | Potency [4] | Potency [6]

COc1ccc(Cl)cc1C(=O)NCCc1ccc(S(=O)(=O)NC(=O)NC2CCCCC2)cc1
inactive: activation [1] 3.95% and -3.34% and -19.4% | Potency [2] | Potency [3] | Potency [5] | Potency [4] | Potency [6]

CC[C@]1(O)CC2CN(CCc3c([nH]c4ccccc34)[C@@](C(=O)OC)(c3cc4c(cc3OC)N(C)[C@H]3[C@@](O)(C(=O)OC)[C@H](OC(C)=O)[C@]5(CC)C=CCN6CC[C@]43[C@@H]65)C2)C1 (stereo partly drawn)
active: Potency [7] 742 nM | Potency [8] 296 nM | Potency [9] 263 nM | Potency [10] 209 nM | Potency [11] 263 nM | Potency [12] 296 nM | Potency [13] 296 nM
inactive: activation [1] 4.91% | Potency [2] | Potency [3] | Potency [5] | Potency [4] | Potency [6]

CCCn1c(=O)c2c(ncn2C)n(CCC)c1=O
inactive: activation [1] -49.6% | Potency [2] | Potency [3] | Potency [4]

CCCc1c(-c2ccc(O)cc2)nn(-c2ccc(O)cc2)c1-c1ccc(O)cc1
inactive: activation [1] -36.4% | Potency [2] | Potency [3] | Potency [4]

NCCSSCCN
inactive: activation [1] 43.3% | Potency [2] | Potency [3] | Potency [4]

From PubChem BioAssay (NCATS)
